Source: PubChem BioAssay (NCATS)
Inconclusive results are not listed. Values without a mark were called inactive. Activity calls are given as the source filed them. Calls come from the whole dose curve; as a rule, active = well fitted cell-killing curve with a large enough effect; inconclusive = small, poorly fitted or top-dose-only effect; inactive = no such curve, though single readings can be large or run the other way.

Test: qHTS of pediatric cancer cell lines to identify multiple opportunities for drug repurposing: Primary screen for SJ-GBM2 cells (AID 1347091)
Settings: SJ-GBM2 viability, CellTiter-Glo luminescence, 48 h; series mostly up to 46 µM; activity change, negative = cytotoxic: at the top concentration
Excerpt: Drug repurposing or repositioning has been offered as a strategy for drug development in oncology programs. This approach has special potential for childhood cancers and other rare or orphan diseases, where the expected return on new drug development has been a disincentive to pharmaceuticals.
In this project we exploit the poly-pharmacology of drugs to discover new indications via phenotypic screening of a panel of 19 well-characterized cell lines derived from solid tumors seen in children and adolescents. The goal is to identify approved drugs with previously unrecognized anticancer properties that has the potential to reveal new mechanisms and biological processes involved in carcinogenesis or drug resistance. We employed a titration-based paradigm (quantitative high-throughput screening or qHTS), where all compounds were tested at multiple concentrations for their effect on cell viability. Concentration-response curves (CRCs) were derived directly from the primary screen, and both potency and efficacy values were used to identify compounds with robust bioactivity profiles. We screened the NIH Chemical Genomics Center (NCGC) Pharmaceutical Collection (NPC) and Mechanism Interrogation Plate (MIPE) small molecule collections of approved and investigational compounds against these cell lines; and measured metabolically active cells after 48 hours of compound treatment as a proxy for cell viability.
Assay Submitter: Nathalia J. Martinez, National Center for Advancing Translational Sciences, National Institutes of Health, Rockville, MD, USA; email: natalia.martinez@nih.gov
[1] Shen, M et al. Quantitative high-throughput phenotypic screening of pediatric cancer cell lines identifies multiple opportunities for drug repurposing. Oncotarget 2017 Dec 19;9(4):4758-4772. PMID 29435139.
The cells were obtained from University of North Carolina (UNC), Pediatric Preclinical Testing Program (PPT), and Coriell Institute (CI).
qHTS cell viability assay:
Cells were assayed in growth media at a density of 500-1,000 cells/well. Five microliters of cells were dispensed into 1,536-well, white, solid-bottom, TC-treated plates (Greiner Bio One) using a multidrop dispenser and incubated at 37 degrees C, 5% CO2, under a humidified atmosphere for 5 hours. Twenty-three nanoliters of compounds and controls (neutral control DMSO or positive control bortezomib at final concentration of 2.3 µM) were subsequently transferred by Kalypsys pintool. For primary screens, the MIPE collection was tested at 11-point dilutions (final concentrations range from 0.78 nM to 46 µM) and the NPC collection at 8-point dilutions (final concentrations range from 0.59 nM to 46 µM). Compounds tested in follow-up screens were assayed at 11-point dilutions. Cells were incubated for 48 hours, followed by addition of 3 uL of CellTiter-Glo (Promega). After a 15 min incubation at room temperature, samples were analyzed for luminescence intensity using a ViewLux High-throughput CCD imager equipped with clear filters.
Potency is the fitted concentration of half-maximal effect.

For `Cc1cc(C=c2sc3nc4ccccc4n3c2=O)c(C)n1-c1ccccc1`, which “activity change, negative = cytotoxic” value is on record?
Its value is -2.66%.

With `COc1ccc(-c2oc3cc(OC)ccc3c2C(=O)c2ccc(C#N)cc2)cc1` as the compound, how does the Potency read?
Its Potency is 1.18 µM (active).

With `CCCCCCCc1ccc(CCc2cccc(O)c2C(=O)O)cc1` as the compound, how does the Potency read?
Its Potency is 23.5 µM (active).

Which “activity change, negative = cytotoxic” value does the source give for `S=C(NCc1ccc2c(c1)OCO2)N1CCN(c2ncnc3c2oc2ccccc23)CC1` here?
Its value is -29.5% [at 92.7 µM].

Which “activity change, negative = cytotoxic” value does the source give for `Cn1cnc2c(F)c(Nc3ccc(Br)cc3Cl)c(C(=O)NOCCO)cc21` here?
Its value is 12%.

Which Potency does the source give for `CO[C@@H]1[C@H](N(C)C(=O)c2ccccc2)C[C@H]2O[C@]1(C)n1c3ccccc3c3c4c(c5c6ccccc6n2c5c31)C(=O)NC4` here?
Its Potency is 0.833 µM (active).

With `CCCS(=O)(=O)Nc1ccc(F)c(C(=O)c2c[nH]c3ncc(Cl)cc23)c1F` as the compound, how does the Potency read?
The Potency was 10.5 µM (active).

Which Potency does the source give for `NS(=O)(=O)c1cc2c(cc1Cl)NC=NS2(=O)=O` here?
The Potency was “inactive”.

With `CC(=O)Oc1ccccc1C(=O)O` as the compound, how does the Potency read?
Its Potency is “inactive”.

For `NC[C@H](O)c1ccc(O)c(O)c1`, which Potency is on record?
Its Potency is “inactive”.

With `Cc1cnc(NC(=O)C2=C(O)c3ccccc3S(=O)(=O)N2C)s1` as the compound, how does the Potency read?
Its Potency is “inactive”.

With `CCCC(CCC)C(=O)O` as the compound, how does the Potency read?
The Potency was “inactive”.

Which Potency does the source give for `OC(CCN1CCCCC1)(c1ccccc1)C1CC2C=CC1C2` (stereo not given) here?
The Potency was “inactive”.

With `CCC(C)N(C)C(=O)c1cc2ccccc2c(-c2ccccc2Cl)n1` (stereo not given) as the compound, how does the “activity change, negative = cytotoxic” value read?
The value was 3.26%.

Which “activity change, negative = cytotoxic” value does the source give for `CC(C=CC1=C(C)CCCC1(C)C)=CC=CC(C)=CC(=O)O` here?
Its value is -11%.

Which Potency does the source give for `NC(=O)c1cnccn1` here?
Its Potency is “inactive”.

For `C[C@]12CCC(=O)C=C1CC[C@@H]1[C@@H]2[C@@H](O)C[C@@]2(C)[C@H]1CC[C@]2(O)C(=O)CO`, which “activity change, negative = cytotoxic” value is on record?
Its value is 6.03%.

For `Cc1cccc(-c2[nH]c(C(C)(C)C)nc2-c2ccc3nccnc3c2)n1`, which Potency is on record?
Its Potency is 8.33 µM (active).

With `CN(C)c1ccc(Nc2nc(N)n(C(=O)c3c(F)cccc3F)n2)cc1` as the compound, how does the Potency read?
Its Potency is 16.6 µM (active).

For `CCCn1c(=O)c2[nH]c(C34CC5CC3C[C@@H](C5)C4)nc2n(CCC)c1=O`, which Potency is on record?
Its Potency is 16.6 µM (active).

For `Cc1csc(NC(=O)c2sc3nc4c(c(C(F)(F)F)c3c2N)CCC4)n1`, which “activity change, negative = cytotoxic” value is on record?
The value was 16.3%.

For `CC(C)(C)OC(=O)CN(Cc1ccc(Cl)cc1)Cc1ccc([N+](=O)[O-])s1`, which “activity change, negative = cytotoxic” value is on record?
Its value is 8.13%.

With `CNC(=O)c1ccc(C)c(-n2c(C)cc(OCc3ccc(F)cc3F)c(Br)c2=O)c1` as the compound, how does the “activity change, negative = cytotoxic” value read?
Its value is -18.4%.

Which “activity change, negative = cytotoxic” value does the source give for `Cc1cn[nH]c1` here?
The value was 22.3%.

For `Cc1c(CCOc2ccc(C(=O)O)cc2)c2cc(Cl)ccc2n1C(c1ccccc1)c1ccccc1`, which “activity change, negative = cytotoxic” value is on record?
The value was 1.51%.

For `CN(C(=O)c1ccc(F)cc1C(F)(F)F)C1CCN(c2nnc(-c3ccnn3C)c3ccccc23)CC1`, which “activity change, negative = cytotoxic” value is on record?
The value was -18.9%.

For `CCn1c(-c2nonc2N)nc2cnc(Oc3cccc(NC(=O)c4ccc(OCCN5CCOCC5)cc4)c3)cc21`, which Potency is on record?
The Potency was 0.235 µM (active).

With `Cc1ccnc(NS(=O)(=O)c2ccc(NC(=O)Nc3ccc(S(=O)(=O)Nc4nccc(C)n4)cc3)cc2)n1` as the compound, how does the Potency read?
The Potency was 16.6 µM (active).

Which “activity change, negative = cytotoxic” value does the source give for `N#CC[C@H](C1CCCC1)n1cc(-c2ncnc3[nH]ccc23)cn1` here?
Its value is -6.49%.

With `NCCc1ccc(O)c(O)c1` as the compound, how does the Potency read?
Its Potency is “inactive”.

Which “activity change, negative = cytotoxic” value does the source give for `NC(=O)c1ccc(-c2nc(-c3ccc4c(c3)OCCO4)c(-c3ccccn3)[nH]2)cc1` here?
Its value is 4.93%.

For `COc1cc(Nc2ncc3c(n2)-c2ccc(Cl)cc2C(c2c(F)cccc2OC)=NC3)ccc1C(=O)O`, which Potency is on record?
Its Potency is 0.0209 µM (active).

Which Potency does the source give for `CCCCNc1cc(C(=O)O)cc(S(N)(=O)=O)c1Oc1ccccc1` here?
Its Potency is “inactive”.

Which “activity change, negative = cytotoxic” value does the source give for `Nc1nc2c(ncn2COCCO)c(=O)[nH]1` here?
Its value is -3.51%.

Which Potency does the source give for `CCOc1cc(N2CCC(O)CC2)ccc1Nc1ncc2c(n1)N(C)c1ccccc1C(=O)N2C` here?
Its Potency is 0.132 µM (active).

Which Potency does the source give for `Cc1c(C)c2c(c(C)c1O)CCC(C)(COc1ccc(CC3SC(=O)NC3=O)cc1)O2` (stereo not given) here?
Its Potency is “inactive”.

Which Potency does the source give for `CCc1ccc(CCOc2ccc(CC3SC(=O)NC3=O)cc2)nc1` (stereo not given) here?
The Potency was “inactive”.

Which “activity change, negative = cytotoxic” value does the source give for `NNCCc1ccccc1` here?
Its value is 17.9%.

For `Cc1ccccc1C(OCCN(C)C)c1ccccc1` (stereo not given), which Potency is on record?
The Potency was “inactive”.

Which Potency does the source give for `Cc1[nH]c(=O)c(C#N)cc1-c1ccc2nccn2c1` here?
Its Potency is “inactive”.
